Hits are enriched below; roughly 2.2% of the tested compounds scored in any of these assays.
CHRM1 agonist – activates human CHRM1 receptor; CHO-K1 hM1, Fluo-8 calcium fluorescence, agonist mode; 0% DMSO, 100% acetylcholine EC100; activation, % at 3 µM; 360,000 compounds, 0.33% hits; AID 588814;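 active = activation above the run's mean compound activation plus 3 SD, cut at about 16% in these data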;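 also: peak over basal fluorescence ratio within a 140 s kinetic read after compound addition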
Target sequence (P11229 whole entry, looked up): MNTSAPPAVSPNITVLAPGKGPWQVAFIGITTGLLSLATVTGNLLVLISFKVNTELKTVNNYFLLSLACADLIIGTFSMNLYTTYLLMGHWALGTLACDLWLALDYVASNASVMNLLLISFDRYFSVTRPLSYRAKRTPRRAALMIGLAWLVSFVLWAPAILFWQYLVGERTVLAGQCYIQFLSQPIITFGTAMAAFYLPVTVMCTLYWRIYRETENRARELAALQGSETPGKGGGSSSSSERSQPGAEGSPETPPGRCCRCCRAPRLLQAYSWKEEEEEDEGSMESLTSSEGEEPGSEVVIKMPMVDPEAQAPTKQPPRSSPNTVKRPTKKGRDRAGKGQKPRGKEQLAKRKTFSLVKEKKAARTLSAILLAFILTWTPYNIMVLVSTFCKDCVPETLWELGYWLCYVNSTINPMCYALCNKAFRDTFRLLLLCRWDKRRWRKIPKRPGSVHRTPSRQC
CHRM4 PAM – positive allosteric modulators of human muscarinic M4 receptor; P08173; CHO-K1 hM4/Gqi5, Fluo-8 calcium fluorescence, ACh EC20; 0% = ACh EC20, 100% = maximal ACh; activation, % at 3 µM; 360,000 compounds, 0.4% hits; AID 624126;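 active = activation above its plate's cutoff, the mean activation of sample wells plus 3 SD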
M1 PAM – human CHRM1 positive allosteric modulation; CHO-K1 hM1, Fluo-8 calcium fluorescence, ACh EC20; 0% = ACh EC20, 100% = maximal ACh; P11229; 360,000 compounds, 0.088% hits; AID 588819; activation, % at 3 µM; in the data active = activation above about 19%, passing the limit was not always enough
M4 ag – CHRM4 agonism in calcium assay | P08173 | CHO-K1 hM4/Gqi5, Fluo-8 calcium fluorescence; vehicle 0%, full acetylcholine response 100% | 360,000 compounds, 0.14% hits | activation, % at 3 µM;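 active = activation above the run mean over all test wells plus 3 SD, cut at about 32% in these data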;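 also: peak over basal fluorescence ratio per well then scaled between controls; 0% = DMSO wells and 100% = acetylcholine at EC100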
CHRM1 antagonist – antagonists of human M1 muscarinic receptor. CHO-K1 hM1, Fluo-8 calcium fluorescence, ACh EC80 antagonist. inhibition, % at 3 µM. 360,000 compounds, 1.3% hits. AID 588852;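 active = percent inhibition above its own plate's cutoff, namely the mean of that plate's compound wells plus 3 SD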;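 also: peak over basal fluorescence ratio during 140 s after agonist addition; 0% = ACh EC80 plus DMSO and 100% = DMSO alone without agonist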
M4 antag – CHRM4 antagonism in calcium assay; CHO-hM4 cells, ACh EC80, Fluo-8 calcium fluorescence; inhibition, % at 3 µM; 360,000 compounds, 0.73% hits; AID 624125;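 active = inhibition above its plate's cutoff, the mean inhibition of sample wells plus 3 SD, cut at about 27% in these data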;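 also: 0% = acetylcholine EC80 with DMSO and 100% = DMSO without agonist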
Active calls of the source: *; . = not tested or not shown.

SMILES	CHRM1 agonist	CHRM4 PAM	M1 PAM	M4 ag	CHRM1 antagonist	M4 antag
Cc1nc2sc(C(c3ccc(Cl)cc3)N3CC(C)OC(C)C3)c(O)n2n1 (configuration not stated)	11.4	16.8*	22.9*	2.0	-20.4	-2.0
COc1cc(NC(=O)c2ccno2)cc(C(=O)Nc2cccc(C(F)(F)F)c2)c1	9.2	-12.8	-20.7	28.3	30.6*	20.9
Cc1ccc2cc(CN(Cc3ccc4c(c3)OCO4)Cc3nnnn3Cc3ccco3)c(=O)[nH]c2c1C	-4.6	22.5*	6.7	2.7	-14.3	-2.9
CC(=O)Nc1ccc(CN2CCCC(C(=O)c3cccc(C(F)(F)F)c3)C2)cc1 (configuration not stated)	-8.9	-7.6	-26.1	4.3	64.3*	2.1
COc1ccc(S(=O)(=O)N(C)CC(=O)NCc2ccccc2)cc1OC	-0.9	-1.9	17.3	-0.1	-24.1	1.3
COc1cccc2sc(Nc3nc(-c4ccccn4)cs3)nc12	0.8	-9.1	2.7	9.2	18.1	37.0*
CN(C)CCCN1c2ccccc2Sc2ccc(C(F)(F)F)cc21	.	-17.0	.	11.2	.	83.2*
CN(C)CCNc1nc(-c2ccccc2CO)c2sccc2n1	-9.7	-10.4	-29.3	0.6	74.0*	20.7
COC(=O)c1c(Sc2ccccc2)c2ccccc2n1C	35.0*	-5.6	-8.1	-0.8	-0.6	-3.6
OCCC1CN(Cc2cc3c(cc2Cl)OCO3)CCN1C1CCCC1 (configuration not stated)	-7.5	-46.8	-18.5	1.4	38.3*	19.1
Cc1ccc(C(=O)O)cc1NCc1cccnc1	-3.0	0.0	-0.5	0.1	-0.2	5.3
COc1ccc(Nc2nc(Nc3ccc(OC)cc3)nc(-n3[nH]c(=O)c(C)c3C)n2)cc1	-2.9	-9.2	-6.9	9.7	33.0*	28.2*
CCc1ccccc1NC(=O)[C@@H]1CCC(=O)N1C1OC(=O)c2ccccc21 (some centres not stated)	-4.0	2.9	5.9	0.1	-8.2	-5.2
CC(C)(C)CC(=O)Nc1cc(S(=O)(=O)N2CCOCC2)ccc1N1CCCC1	-3.4	18.3	4.8	0.4	-24.6	-9.4
Cc1ccc(-c2nnn(CC(=O)NCCC3=CCCCC3)n2)cc1	-1.9	0.6	3.4	0.2	-25.3	1.7
Cc1cc(C)c(NC(=O)/C(C#N)=C/c2ccc(OCc3ccc(F)cc3)cc2)c(C)c1	-4.0	3.6	0.3	6.3	2.8	18.2
Cc1sc2nc(CN3CCOCC3)nc(N3CCC(C(N)=O)CC3)c2c1C	0.8	20.9*	12.6	4.3	-12.5	1.6
CC(=O)Nc1cccc(-c2ccnc3c2CC(C(=O)NCCc2ccccc2)O3)c1 (configuration not stated)	6.7	0.6	2.1	5.8	-7.9	-10.8
Cc1cc(C)n(CC(=O)N2CCCC(N3CCN(Cc4ccc5c(c4)OCO5)CC3)C2)n1 (configuration not stated)	-5.5	-5.2	-4.9	0.1	1.3	10.0
Cc1ccc(S(=O)(=O)NCCC(=O)Nc2cc(F)ccc2C)cc1C	-2.1	-6.5	-9.9	0.0	21.5*	3.6
O=C(Oc1cccc(Nc2ncnc3ccccc23)c1)c1ccccc1Cl	2.6	-13.7	-15.2	15.4	25.0*	34.4*
Cc1c(C(=O)OCC(=O)Nc2ccc(C(=O)N(C)C)cc2)oc2ccccc12	-1.4	-0.3	10.0	2.7	-8.3	2.3
O=C(NCc1ccco1)c1cc(S(=O)(=O)N2CCCC2)ccc1Cl	-1.0	6.5	8.7	0.9	1.9	-2.4
CC(C)CN(CCNC(=O)CN1C(=O)CSc2ccc(S(=O)(=O)N3CCOCC3)cc21)CC(C)C	-6.0	0.6	-10.3	0.5	40.4*	4.0
COc1ccc2sc(N(CCCN(C)C)C(=O)c3ccc(S(=O)(=O)N4CCCc5ccccc54)cc3)nc2c1	-0.9	-1.8	-6.2	8.2	3.3	7.8
SMILES	CHRM1 agonist	CHRM4 PAM	M1 PAM	M4 ag	CHRM1 antagonist	M4 antag
O=C(CN1CCC(O)CC1)N1c2ccccc2C=Cc2ccccc21	-9.6	-21.3	-24.3	0.8	47.0*	28.8*
O=C(O)Cc1ccc(NC(=O)COc2ccc3ccccc3c2)cc1	-1.7	-3.3	-6.5	0.5	8.1	-4.2
O=C(COC(=O)C1CCC1)Nc1cc(S(=O)(=O)N2CCOCC2)ccc1Cl	-1.1	6.2	0.9	1.9	-0.2	-13.2
Cc1onc(-c2ccccc2Cl)c1C(=O)N1CCOC12CCN(c1cccc(F)n1)CC2	-10.2	2.8	12.2	0.4	-2.4	-5.2
CN1CCN(C(=O)C2=C[C@@H](c3coc4ccccc4c3=O)C[C@@H](OCCCCO)O2)CC1	-8.3	23.9*	15.4	1.9	-2.7	2.9
CCN1CCN(CC2COc3ccccc3O2)CC1 (configuration not stated)	-8.3	3.7	3.2	0.8	-5.5	2.1
O=C(Cn1nc(-c2ccco2)ccc1=O)Nc1ccc(Br)cc1	0.5	-6.7	17.6	1.1	-14.5	8.0
COc1ccc(-c2csc(N(CCCN3CCOCC3)C(=O)c3ccco3)n2)cc1	-3.2	-9.6	-8.9	16.4	42.4*	35.7*
CC1(Oc2cccc(F)c2)CCN(Cc2csc3ccccc23)C1 (configuration not stated)	-5.1	-3.9	-1.0	-1.6	-7.4	7.4
CC1(C)CC[C@]2(C(=O)O)CC[C@]3(CO)C(=CCC4[C@@]5(C)C[C@H](O)[C@H](O)[C@@](C)(C(=O)O)C5CC[C@]43C)[C@@H]2C1 (some centres not stated)	8.0	11.4	26.6*	-0.6	-7.8	-7.9
COc1ccc(NC(=O)C(C)SCc2ccccc2)cc1OC (configuration not stated)	-3.6	-4.4	-5.6	7.7	3.8	-8.0
CCN1CCN(c2ncnc3c2sc(=S)n3-c2ccccc2)CC1	-9.6	5.2	2.4	4.5	-5.9	-12.3
CCCCCCN1C[C@@H](n2cc(-c3ccc(F)cc3)nn2)[C@H](O)C[C@@H]1c1ccc(Cl)cc1	-5.5	-2.0	1.6	-0.5	0.4	-0.8
COc1ccc(C2=NOC(Cn3nc(C(=O)NCc4ccc(C)cc4)cc3-c3ccccc3)C2)cc1 (configuration not stated)	-2.8	-3.0	-13.1	3.0	28.1	5.7
COc1cccc(CN2CCCN(S(=O)(=O)c3ccc(Br)cc3)CC2)c1	-2.1	-16.3	-21.1	1.1	37.3*	0.1
CCOC(=O)CSc1nnc(N)s1	-2.1	6.6	3.0	1.1	-2.0	0.5
COc1ccc(S(=O)(=O)N2CCCCCC2)cc1C(=O)NCc1ccccc1Cl	-2.0	25.5*	12.2	-0.2	-14.1	-2.6
CN1CCCN=C1COC(=O)C(O)(c1ccccc1)C1CCCCC1 (configuration not stated)	-7.6	-18.2	-26.3	0.8	99.0*	99.2*
C(=N\n1cnnc1)/c1ccc(OCc2ccccc2)cc1	-4.2	2.6	6.3	1.1	-3.4	-6.8
Cc1cc(Cl)c(S(=O)(=O)NC2CCCC2)cc1OCC(N)=O	0.8	9.7	8.4	3.2	3.4	-0.4
Cc1ccccc1C(=O)Nc1ccccc1C(=O)N/N=C\c1ccco1	-4.0	31.0*	1.2	1.6	-1.1	-17.0
